Compounds with a hit are over-represented: about 1.7% of the library has one in this group of screens.
PREPL inh = inhibits the human prolyl oligopeptidase-like enzyme | recombinant PREPL, fluorescence polarization activity-based probe | 320,000 compounds, 0.68% hits | inhibition, % at 5.96 µM | Q4J6C6; in the data active = inhibition above about 43%;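 also: 0% = enzyme with DMSO and 100% = wells lacking enzyme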
p97 ATPase inh = blocks human p97 ATPase activity | recombinant p97 ATPase, Kinase-Glo ATP luminescence, 3 h | inhibition, % at 8 µM | 220,000 compounds, 0.42% hits | AID 1481; in the data active = inhibition above about 15%;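 also: 0% = DMSO vehicle and 100% = wells lacking enzyme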
LYPLA1 counter = blocks human lysophospholipase 1, a PME1 counter-screen; O75608; recombinant LYPLA1, FP-Rh probe fluorescence polarization; inhibition, % at 5.9 µM; 320,000 compounds, 0.16% hits; AID 2174;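 active = inhibition above the mean of all tested compounds plus 3 SD, set per campaign, cut at about 14% in these data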;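 also: inhibitors block serine hydrolase probe labeling of LYPLA1 so polarization falls; 0% = enzyme with DMSO and 100% = wells lacking LYPLA1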
Hck Nef HTS = human Hck-Nef kinase inhibition; P08631; Recombinant Hck-YEEI plus Nef, Z-Lyte FRET kinase assay; inhibition, % at 20 µM; 220,000 compounds, 0.68% hits; AID 463187;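 active = Hck-Nef kinase inhibition above about 50%, limit read from the data; inactive = inhibition below that limit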;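 also: 0% = DMSO with Hck plus Nef and 100% = Hck alone without Nef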
LYPLA2 inh = LYPLA2 (human) inhibition in PME1 counter-screen | O95372 | recombinant LYPLA2, FP-Rh probe fluorescence polarization | 320,000 compounds, 0.38% hits | inhibition, % at 5.9 µM;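 active = inhibition above the screen-wide mean plus 3 SD, limit set per campaign, cut at about 26% in these data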;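 also: 0% = LYPLA2 with DMSO and 100% = wells lacking LYPLA2 enzyme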
Target sequence (O95372 whole entry, looked up): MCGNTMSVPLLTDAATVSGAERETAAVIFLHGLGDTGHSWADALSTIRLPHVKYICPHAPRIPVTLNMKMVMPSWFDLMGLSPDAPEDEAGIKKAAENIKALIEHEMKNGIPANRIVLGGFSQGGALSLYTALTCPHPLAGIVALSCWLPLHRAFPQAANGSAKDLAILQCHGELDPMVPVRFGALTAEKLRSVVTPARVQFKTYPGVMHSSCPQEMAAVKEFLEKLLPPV
Rin1 Abl inh = inhibitors of human Rin1-Abl protein interaction; P00519+Q13671; TR-FRET Rin1/Abl binding, biochemical; AID 588664; inhibition, % at 7.35 µM; 360,000 compounds, 0.4% hits; in the data active = inhibition above about 5%, passing the limit was not always enough
Rin1 Abl conf = confirmation of inhibitors of human Rin1-Abl interaction. shares compounds with Rin1 Abl inh. TR-FRET Rin1-Abl binding, purified proteins. inhibition, % at 7.35 µM. 1,300 compounds, 49% hits
GFP quench = GFP fluorescence interference artifact; shares compounds with Rin1 Abl inh; inhibitors/quenchers counterscreen; inhibition, % at 6.75 µM; 1,300 compounds, 8.5% hits;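 also: ABL1-eGFP fusion protein alone without its partner RIN1-SBP; 0% = protein with vehicle and 100% = wells lacking protein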
GFP quench dose = GFP fluorescence interference dose response; shares compounds with Rin1 Abl inh; GFP fluorescence interference/quenching counterscreen; IC50, µM; 230 tested, under 10 active; call rule not given here;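 also: ABL1-eGFP fusion protein alone without its RIN1 binding partner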
Starred values were filed as active, the others as inactive. Rule as the data show it, unless noted: active = inhibition above about 6.5%; inactive = the rest.

For OC1CCCN(Cc2nc(Cc3ccccc3Cl)no2)C1 (stereo not given) the results were PREPL inh -3, p97 ATPase inh -1, LYPLA1 counter 3, Hck Nef HTS 21, LYPLA2 inh 5, Rin1 Abl inh 8.8*, Rin1 Abl conf -2 and GFP quench -3.
`CCCCc1c(O)nc(SCC(=O)Nc2ccc(OC)cc2)n(-c2ccc(C)c(C)c2)c1=O` gave Rin1 Abl inh -3.
`C/C(=N\Nc1ccc(S(=O)(=O)Nc2ccccc2)cc1[N+](=O)[O-])c1ccncc1` gave PREPL inh 20, p97 ATPase inh 1, LYPLA1 counter 0, Hck Nef HTS 9 and LYPLA2 inh 2.
`COc1ccccc1CN1CCC(CNS(=O)(=O)c2cc(-c3cc(C)no3)ccc2OC)CC1` gave PREPL inh -14, LYPLA1 counter -1, LYPLA2 inh -3, Rin1 Abl inh 12*, Rin1 Abl conf 1 and GFP quench 0.
`COc1cccc(NC(=O)CNC(=O)c2ccc(C)o2)c1` gave PREPL inh -7, LYPLA1 counter -3, LYPLA2 inh 0 and Rin1 Abl inh -1.
`O=C(CCO)c1ccc(O)cc1` gave PREPL inh 12, p97 ATPase inh 2, LYPLA1 counter -3, Hck Nef HTS 26, LYPLA2 inh 5, Rin1 Abl inh 29*, Rin1 Abl conf 33*, GFP quench 7 and GFP quench dose >67.
For COc1ccc(OC)c(NC(=O)CC2C(=O)NCCN2C(=O)Nc2cccc(Cl)c2)c1 (stereo not given) the results were PREPL inh 2, p97 ATPase inh 2, LYPLA1 counter 2, Hck Nef HTS 2, LYPLA2 inh 3, Rin1 Abl inh 9.2*, Rin1 Abl conf 13* and GFP quench 1.
Screening CC(=O)NC(c1ccccc1)c1cc(Cl)c2cccnc2c1O (stereo not given) returned PREPL inh 0, LYPLA1 counter -1, LYPLA2 inh 14, Rin1 Abl inh 12*, Rin1 Abl conf 10* and GFP quench 5.
`COc1ccc(NC(=O)CCNC(=O)c2ccccc2Cl)cc1S(=O)(=O)N1CCCCC1` gave Rin1 Abl inh 4.
CN(CCc1ccccn1)c1ccccc1 was read as Rin1 Abl inh 3.
CC(C)(C)c1ccc(-c2n[nH]c(=S)n2CCCN2CCOCC2)cc1 was read as PREPL inh -1, p97 ATPase inh -4, LYPLA1 counter 0, Hck Nef HTS 8, LYPLA2 inh 1, Rin1 Abl inh 8.7*, Rin1 Abl conf 7.6* and GFP quench 0.
Screening COc1ccc2c3c(cccc13)C(=O)CC2 returned Rin1 Abl inh 12*, Rin1 Abl conf -3 and GFP quench -12.
For Cc1[nH]c(=O)[nH]c1C(=O)CCCCC(=O)OCC(=O)Nc1ccccn1 the results were PREPL inh 3, p97 ATPase inh 9, LYPLA1 counter 0, Hck Nef HTS 0, LYPLA2 inh 2, Rin1 Abl inh 90*, Rin1 Abl conf 97* and GFP quench -1.
O=C(C1=C[C@H](c2ccccc2)C[C@H](OCc2ccc(CO)cc2)O1)N1CCCCCCC1 was read as p97 ATPase inh 2 and Hck Nef HTS -2.
For O=C(NCc1ccccc1)c1cccc2c1C(=O)c1ccc(/C=C/c3ccccc3)cc1S2(=O)=O the results were PREPL inh 11 and Rin1 Abl inh 0.
For COc1cccc(CN2CCC(C(=O)N3CCN(Cc4ccc5c(c4)OCO5)CC3)CC2)c1 the results were PREPL inh 16, LYPLA1 counter -2, LYPLA2 inh 6 and Rin1 Abl inh 2.
